Screening results deposited in PubChem by several laboratories.
GRIN3A LBD mod: binders of NR3A ligand-binding domain, primary screen, biophysical, differential scanning fluorimetry, uHTS | Glutamate receptor ionotropic, NMDA 3A (GRIN3A) ligand-binding domain | NR3A LBD differential scanning fluorimetry, Tm shift; 0% = protein alone, 100% = glycine-bound protein | Tm shift relative to glycine control, % at 25 µM | actives 2.5% (n = 340,000) | AID 1259313, 2017;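 active = melting temperature shift of at least 10% of the positive control shift, at one fixed dose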
MPTP block: mitochondrial permeability transition pore inhibitors, primary screen, biochemical, isolated mouse mitochondria, absorbance | Ca2+ swelling absorbance, 30 min | inhibition, % at 10 µM | actives 1.4% (n = 360,000);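 active = inhibition of 50% or more, scaled per plate between neutral and stimulator controls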
Mdm2-MdmX inh: inhibitors of human Mdm2-MdmX association, primary screen, cell-based, luminescence, split luciferase, SaOS-2, uHTS. Protein Mdm4 (Homo sapiens) + E3 ubiquitin-protein ligase Mdm2 (Homo sapiens), …. SaOS-2 split-luciferase Mdm2/MdmX complementation. inhibition, % at 8 µM. actives 3% (n = 330,000). AID 485346, 2010;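 active = inhibition of at least 50% at 8 µM in the primary screen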
Target sequence (O15151 whole entry, looked up): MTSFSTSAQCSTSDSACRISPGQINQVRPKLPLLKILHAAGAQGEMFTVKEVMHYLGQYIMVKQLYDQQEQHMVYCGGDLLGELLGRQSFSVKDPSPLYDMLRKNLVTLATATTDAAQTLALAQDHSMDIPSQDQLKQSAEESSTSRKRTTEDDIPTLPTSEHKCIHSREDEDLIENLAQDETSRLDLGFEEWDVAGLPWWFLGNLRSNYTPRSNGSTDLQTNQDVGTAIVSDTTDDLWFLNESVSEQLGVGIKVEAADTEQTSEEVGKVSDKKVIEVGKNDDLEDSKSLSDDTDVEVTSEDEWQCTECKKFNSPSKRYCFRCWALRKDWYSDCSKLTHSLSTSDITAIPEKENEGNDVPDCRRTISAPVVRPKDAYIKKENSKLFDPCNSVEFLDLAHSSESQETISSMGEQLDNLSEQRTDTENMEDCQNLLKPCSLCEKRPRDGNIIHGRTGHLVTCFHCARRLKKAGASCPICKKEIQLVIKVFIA
Target sequence (Q00987 whole entry, looked up): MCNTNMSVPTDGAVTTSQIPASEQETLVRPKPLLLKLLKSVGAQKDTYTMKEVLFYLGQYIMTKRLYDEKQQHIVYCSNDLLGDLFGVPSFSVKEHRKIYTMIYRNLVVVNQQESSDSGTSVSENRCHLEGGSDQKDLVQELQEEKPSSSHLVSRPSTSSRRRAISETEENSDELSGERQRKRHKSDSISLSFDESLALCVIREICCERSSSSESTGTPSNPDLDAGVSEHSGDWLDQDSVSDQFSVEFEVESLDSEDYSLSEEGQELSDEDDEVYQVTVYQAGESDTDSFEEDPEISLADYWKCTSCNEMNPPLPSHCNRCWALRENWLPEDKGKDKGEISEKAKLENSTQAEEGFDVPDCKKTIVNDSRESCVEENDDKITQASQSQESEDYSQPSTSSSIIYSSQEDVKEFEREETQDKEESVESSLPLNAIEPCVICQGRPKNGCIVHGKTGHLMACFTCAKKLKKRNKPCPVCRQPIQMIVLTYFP
Beta apoptosis: inhibitors of cytokine-induced beta cell apoptosis, primary screen, luminescence; INS-1E cytokine-induced death, ATP luminescence, 48 h; percent of positive-control rescue, neutral wells zero; protection from apoptosis, % (test concentration not listed); actives 0.8% (n = 300,000);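 active = Every replicate reaches about 75%, or at least half do and their mean reaches it too, limit read from the data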;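 note: higher means more ATP so stronger rescue from cytokine killing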
CSC inhib: cancer stem cell viability inhibitors, primary screen, luminescence; actives 1.1% (n = 300,000); cancer stem cell-like cells viability; AID 2717, 2010; inhibition, % at 7.5 µM; in the data active = inhibition above about 75%; tested in HMLE shEcad cells
Gli-Sufu antag: Gli-Sufu pathway antagonists, primary screen, luciferase luminescence, Sufu-KO-LIGHT cells, uHTS; actives 0.74% (n = 340,000); inhibition, % at 5 µM; Sufu-KO-LIGHT fibroblasts, Gli luciferase reporter luminescence;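 active = inhibition above about 55%, limit read from the data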
Mdm2 MdmX conf: Mdm2-MdmX complex disruptors, retested hits, confirmation, luminescence, single concentration; inhibition, % at 8 µM; AID 489028, 2010; Mdm2-MdmX binding, luminescent assay; shares compounds with Mdm2-MdmX inh; actives 55% (n = 10,000); in the data active = inhibition above about 40%
Full FLuc ctr: full-length luciferase signal inhibition, confirmation, counter-screen for Mdm2/MdmX interaction inhibitor project, cell-based, single concentration, SaOS-2. actives 77% (n = 6,200). inhibition, % at 8 µM. SaOS-2 full-length luciferase counterscreen, luminescence. shares compounds with Mdm2-MdmX inh. AID 504607, 2011;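 active = mean inhibition at 8 µM reaching about 37%, which flags the compound as non-specific, limit read from the data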;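 note: p53-null SaOS-2 cells with luciferase driven by a doxycycline-inducible promoter; compound on cells about two nights before reading with doxycycline added after day one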
Gli antag conf: Gli-SUFU pathway antagonists, confirmation, single concentration, luciferase luminescence, Sufu-KO-LIGHT cells | shares compounds with Gli-Sufu antag | Gli luciferase reporter | inhibition, % at 5 µM | actives 40% (n = 2,500);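 active = mean inhibition at 5 µM reaching about 45%, limit read from the data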
SufuKO cytotox: cytotoxicity in Sufu-KO-LIGHT cells, confirmation, cytotoxicity control for Gli-SUFU antagonist project, cell-based, ATP luminescence, single concentration; shares compounds with Gli-Sufu antag; cytotoxicity, % at 5 µM; actives 32% (n = 2,500); AID 651994, 2013;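 active = mean cytotoxicity at 5 µM above about 25%, limit read from the data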;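 note: cells exposed to compound overnight for roughly 16 to 18 hours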
Wnt3a cs: Wnt3a reporter signal inhibition, confirmation, counter-screen for Gli-SUFU antagonist project, Wnt-LIGHT cells, luminescence, single concentration | shares compounds with Gli-Sufu antag | Wnt3a-driven luciferase reporter | inhibition, % at 6.25 µM | actives 20% (n = 2,500);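 active = mean inhibition above about 25%, limit read from the data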
Hits are given with their value; 0 = inactive; - = not tested or not shown; ! = a repeat was not active. Rows were chosen to be rich in hits. Some 6.6% of all compounds tested hit in one or more screens of this group.

SMILES | GRIN3A LBD mod | MPTP block | Mdm2-MdmX inh | Beta apoptosis | CSC inhib | Gli-Sufu antag | Mdm2 MdmX conf | Full FLuc ctr | Gli antag conf | SufuKO cytotox | Wnt3a cs
Cc1[nH]n(-c2ccccc2)c(=O)c1N=Nc1ccccc1O | 10 | 0 | 59 | - | - | 0 | 58 | 42 | 55 | 34 | 74
C=CCCN(C1CCCC1)S(=O)(=O)c1ccccc1Br | 0 | 0 | 0 | 0 | 0 | 0 | - | - | - | - | -
CCc1nn(C(CC)C(=O)NCC(C)c2ccccc2)c(=O)c2cc3occc3n12 (centres undefined) | 0 | 0 | 0 | - | - | 0 | - | - | - | - | -
CCC(=O)c1c[nH]c(C(=O)N2CCOCC2)c1 | 0 | 0 | 0 | 0 | 0 | 0 | - | - | - | - | -
Cc1[nH]c2ccccc2c1/C=C/c1nc2ccccc2c(=O)n1-c1cccc([N+](=O)[O-])c1 | 0 | 0 | 70 | 0 | - | 0 | 0 | - | 0 | 0 | 0
COc1ccccc1-n1c(-c2ccccc2)c[n+]2c1CCc1ccccc1-2 | 0 | 0 | 61 | 101 | 0 | 81 | 48! | 52! | 87 | 0 | 32
CCOc1ccccc1NC(=O)C(=O)N/N=C/c1cc(Br)ccc1O | 0 | 0 | 76 | 88 | 0 | 56 | 83 | 39 | 63 | 39 | 59
COC(=O)c1cc(Cl)c(NC(=O)/C=C/c2ccc(OC)c(OC)c2)cc1OC | 0 | 0 | 0 | 0 | 0 | 0 | - | - | - | - | -
COc1cc([N+](=O)[O-])cc(/C=N/NC(=O)c2cncc(Br)c2)c1O | 0 | 0 | 0 | 0 | 0 | 0 | - | - | - | - | -
COc1ccc(Cn2c(-c3ccc(C)cc3)c[n+]3ccccc23)cc1 | 0 | 0 | 62 | 93 | 0 | 85 | 0 | 65 | 86 | 29 | 36
C=CCNCC(=O)N1N=C(c2ccc3ccccc3c2)CC1c1ccc(OC)cc1 (centres undefined) | 0 | 0 | 0 | 0 | 0 | 0 | - | - | - | - | -
Cn1c(N)c(C(=O)Nc2ccccc2)c(=O)[nH]c1=O | 0 | - | 0 | 0 | 0 | 0 | - | - | - | - | -
CCC(C(=O)N1CCOCC1)n1nc(C)c2c(C)n(-c3ccccc3)nc2c1=O (centres undefined) | 0 | 0 | 0 | 0 | 0 | 0 | - | - | - | - | -
O=C1/C(=C/c2ccccc2O)SC(=S)N1Cc1cccnc1 | 0 | 0 | 73 | 0 | 0 | 72 | 0 | - | 0 | 0 | 0
Cc1cccc2c1NC(=O)C21OCC(CO)([N+](=O)[O-])CO1 (centres undefined) | 0 | 0 | 0 | 0 | 0 | 0 | - | - | - | - | -
COc1cc2c(c(OC)c1OC)-c1ccc(N(C)CC(OC)OC)c(=O)cc1[C@@H](NC(C)=O)CC2 | 0 | 0 | 68 | 0 | 75 | 57 | 63 | 132 | 58 | 34 | 0
N=c1ccn2c(n1)O[C@H]1[C@H](O)[C@@H](CO)O[C@H]12 | 0 | 0 | 61 | 0 | 0 | 60 | 64 | 46 | 46 | 0 | 41
C/C(=N\NC(=O)C(C)Oc1ccc([N+](=O)[O-])cc1)c1ccccn1 (centres undefined) | 0 | 0 | 54 | 90 | 0 | 88 | 0 | - | 85 | 33 | 56
CCOC(=O)c1ccc(-c2c(-c3ccc(OC)cc3)oc(=O)c3cc(OC)c(OC)cc23)cc1F | 0 | 0 | 0 | 0 | 0 | 0 | - | - | - | - | -
